# Results from PubChem BioAssay AID1463 (National Center for Advancing Translational Sciences (NCATS), 2008).
# About 2,600 (0.93%) of roughly 280,000 compounds were called active. Roughly 8% stayed inconclusive and do not appear here. This excerpt belongs to a sample that is enriched for actives. Values without a mark were called inactive. Calls come from the whole dose curve; as a rule, active = well fitted curve in the direction sought with a large enough effect; inconclusive = small, poorly fitted or top-dose-only effect; inactive = flat fitted curve, though single readings scatter.
# Test: Counterscreen qHTS for Inhibitors of Tau Fibril Formation, Fluorescence Polarization; note: nearly all actives have a fitted effect of over 55% in size
# Details: tau K18 P301L (four-repeat tau fragment) Alexa594 fluorescence, heparin fibrillization; series mostly up to 57.7 µM; activity change, negative = decrease: at the top concentration
# Text: NIH Molecular Libraries Probe Production Network [MLPCN]
# NIH Chemical Genomics Center [NCGC]
# Assay Provider: Carlo Ballatore, University of Pennsylvania
# The microtubule-associated protein tau is an abundant protein in the axons of neurons that stabilizes microtubules. With its ability to modulate microtubule dynamics, tau contributes directly or indirectly, to key structural and regulatory cellular functions. Particularly important is the influence tau exerts on axonal transport, which allows signaling molecules, trophic factors and other essential cellular constituents to travel along the axons. Under pathological conditions, tau becomes sequestered into insoluble aggregates called neurofibrillary tangles. This phenomenon is believed to have pathological consequences by promoting axonal transport deficits that ultimately lead to synaptic dysfunction and neuronal loss. To identify inhibitors of tau aggregation, a heparin-induced tau fibril formation assay was used that employed a recombinantly expressed fragment of tau, K18 (Q242-E372), bearing a P301L mutation (Gustke et al. 1994; Hong et al. 1998). […] Total fluorescence (555 nm excitation and 632 nm emission) was measured to identify fluorescent or absorbent compounds at this wavelength. Such compounds may be artifacts that interfere with the Alexa 594 Tau fluorescence polarization assay.
# Gustke, N., B. Trinczek, et al. (1994). "Domains of tau protein and interactions with microtubules." Biochemistry 33(32): 9511-22.
# Hong, M., V. Zhukareva, et al. (1998).
# Li, W. and V. M. Lee (2006). "Characterization of two VQIXXK motifs for tau fibrillization in vitro." Biochemistry 45(51): 15692-701.
# von Bergen, M., S. Barghorn, et al. (2001). "Mutations of tau protein in frontotemporal dementia promote aggregation of paired helical filaments by enhancing local beta-structure." J Biol Chem 276(51): 48165-74.
# NCGC Assay Protocol Summary:
# For screening, 2 uL/well human K18 P301L (15 uM unlabeled and 0.24 uM Alexa 594-labeled tau final concentrations) in reagent buffer (100 mM sodium acetate pH 7) was dispensed into black solid 1536-well plates (Grenier) using a solenoid-based dispenser. Following transfer of 23 nL compound or DMSO vehicle by a pin tool, 2 uL/well heparin (20 uM final concentration) in reagent buffer was added and the plate centrifuged 15 s at 1000 RPM. Plates were incubated 6 hr at 37 C and then 1 uL/well ThT (30 uM final concentration) was added. After a 1 hr ambient incubation, the plates were read by an Envision (Perkin Elmer) to monitor Alexa 594 FP (555 nm excitation and 632 nm emission).
# Keywords: NIH Roadmap, MLPCN, MLI, MLSMR, NCGC, qHTS, tau, tauopathies, Alzheimer's disease, fibril, neurodegeneration, aggregation
# % is set by controls: 0 for no effect and ±100 for the full control effect; potency is the fitted concentration of half-maximal effect; tags give direction and shape of the fitted curve or compound fluorescence and quenching.
SMILES,"activity change, negative = decrease [%]",Potency
CCOc1ccccc1CNC(=O)c1cnc2c(-c3ccc(OCC)c(OCC)c3)c(C)nn2c1C,-23.8,
Cc1ccc(NC(=O)Nc2cccc(C(F)(F)F)c2)nc1,-3.63,
Cc1ccc(C(=O)Nc2c(C(=O)NC(C)(C)C)oc3ccccc23)cc1,-21.4,
O=C(Nc1cccc(C(F)(F)F)c1)c1cnccn1,-1.32,
COc1cccc(NC(=S)N(CCc2c(C)[nH]c3ccccc23)Cc2ccco2)c1,,12.6 µM [quencher] (active)
C=CCCC(=O)Nc1nc(C)c(-c2csc(Nc3ccc(Cl)cc3)n2)s1,,12.6 µM [quencher] (active)
Cn1c(C(=O)N2CCC(C(=O)N3CCN(c4ccccc4)CC3)CC2)cc2sccc21,-5.95,
CCNC(=O)N1c2ccccc2Sc2ccccc21,0.177,
COc1ccc(Cl)cc1NC(=O)CCN1CCOCC1,15.5,
CCOc1cccc(NC(=O)CC#N)c1,-0.295,
Cc1ccc(Oc2cc(NC(=O)CCCn3nc(C)c([N+](=O)[O-])c3C)cc([N+](=O)[O-])c2)cc1,,4.47 µM [quencher] (active)
O=C(Cn1cc(/C=N/NC(=O)c2cccc(C(F)(F)F)c2)c2ccccc21)Nc1ccc(F)cc1,,8.91 µM [quencher] (active)
NC(=O)c1ccc(NC(=O)COC(=O)c2c3c(nc4ccccc24)/C(=C\c2ccc4c(c2)OCO4)CCC3)cc1,,8.91 µM [quencher] (active)
CN(C)c1cc2c(Nc3ccc4c(cnn4Cc4ccccc4)c3)ncnc2cn1,,7.08 µM [quencher] (active)
NS(=O)(=O)c1ccc(CCNC(=O)Nc2ccc(Cl)cc2)cc1,15.1,
CCOc1ccccc1C(=O)NCC(c1ccc(N(C)C)cc1)N1CCCC1 (centres undefined),4.45,
Cc1c(C(=O)Nc2cccc(Cl)c2)oc2ccc(S(=O)(=O)N3CCOCC3)cc12,-21.2,
CCOC(=O)c1ccc(NC(=O)CCn2cnnn2)cc1,-11.4,
COc1cccc(/C=N\NC(=O)C2=NNC(=O)C2C)c1O (centres undefined),-16,
CCn1c(C)c(C)c2cc(C(=O)NCCc3cc(OC)ccc3OC)ccc21,-21.3,
COc1ccc(NC(=O)c2sc(N)nc2-c2ccccc2)cc1,-10.4,
COc1ccc(Nc2ncnc3ccc(OC)cc23)cc1,-27.8,
O=C(N/N=C/c1ccc([N+](=O)[O-])cc1)C(=O)N1CCCC1,4.17,
C=C(C)COc1ccc(-c2n[nH]c(C)c2-c2ccccc2OC)c(O)c1,,17.8 µM [quencher] (active)
CCCCNc1nc2c(c(=O)n(C)c(=O)n2C)n1Cc1cccc(OC)c1,-15.7,

SMILES,"activity change, negative = decrease [%]",Potency
CCOC(=O)Cc1csc(NC(=O)Nc2ccccc2)n1,-12.3,
CC(C)c1ccc(S(=O)(=O)Nc2ccc(O)c(Sc3nc4ccccc4s3)c2)cc1,,14.1 µM [quencher] (active)
Cc1ccc(/C=C(\C#N)C(=O)Nc2cc(C)ccc2C)cc1,-9.9,
COc1ccc(CCNC(=O)C(=O)NCC(c2ccco2)S(=O)(=O)c2cccs2)cc1OC (centres undefined),-16.5,
Cc1c(NC(=O)C(C)(C)C)cccc1-c1nc2ccccc2s1,-15.3,
Cc1cccc(-n2ncc(C(=O)N3CCN(c4ccc(Cl)cc4)CC3)c2C2CCN(C(=O)OC(C)(C)C)CC2)c1,-17.5,
COc1ccc(C)cc1NC(=O)NCc1ccccn1,2.13,
CCCNc1ncnc2c1c(-c1ccccc1)cn2-c1ccc(OCC)cc1,-8.19,
O=C(CN1CCN(c2ccc(O)cc2)CC1)Nc1cc(S(=O)(=O)N2CCOCC2)ccc1Cl,-11.7,
O=[N+]([O-])c1ccccc1NCc1ccc(Cl)cc1,-16.6,
CC1=Nc2cc(C(=O)NCc3ccc(C)cc3)ccc2Sc2ccc(Cl)cc21,-15.9,
CCc1ccc(CN(Cc2ccco2)C(=O)c2ccccc2Cl)cc1,-6.34,
Cn1c(=O)c2c(ncn2CC(=O)Nc2cccc(C(F)(F)F)c2)n(C)c1=O,-20,
COC(=O)CCc1sc(Nc2ccc(Br)cc2)nc1-c1ccc(OC)cc1,,8.91 µM [quencher] (active)
CC(NC(=O)c1cc(Sc2ccc(F)cc2F)nc2ccccc12)c1ccccc1 (centres undefined),-10.4,
O=C(Nc1ccccc1F)C(c1ccccc1)N1Cc2ccccc2C1=O (centres undefined),-6.79,
CCN(CC)CCNC(=O)Cn1ncc2c3ccccc3n(Cc3ccccc3C)c2c1=O,-13.4,
O=C(COC(=O)c1c2c(nc3ccccc13)/C(=C\c1cccs1)CCC2)Nc1ccccc1Cl,-17.9,
COc1ccc(N2CCN(c3ccc([N+](=O)[O-])cc3Cl)CC2)cc1,-9.58,
Cc1cc([N+](=O)[O-])ccc1NC(=O)c1ccc(NC(=O)C(C)C)cc1,-6.04,
Cc1ccc2nc(-c3cccnc3)c(NC3CCCC3)n2c1,-14.6,
COCCNC(=O)c1ccccc1NS(=O)(=O)c1ccc(C)c([N+](=O)[O-])c1,8.38,
COc1ccc(Nc2ncc(C(=O)Nc3cc(C)ccc3OC)c3ccccc23)cc1,,3.55 µM [quencher] (active)
O=C1c2ccccc2C(=O)N1CCc1nn[nH]n1,4.43,
